Measurements: the supplement of paper PMC10849652
Of roughly 7,900 targets only a part is listed; those with a hit were picked by preference. About 0.6% of all pairs of compound and target were hits.

Assays:
Test in all cases: log2 fold change, soluble protein after heating vs DMSO (PISA); higher = thermal stabilisation; K562 cells, 10 uM, 30 min; active = over 0.2 and 3.5 SD of the protein, either way, in both replicates (recomputed)
[1] = compound: Cc1ccc(NC(=O)c2ccc(CN3CC[C@H](N(C)C)C3)c(C(F)(F)F)c2)cc1Nc1nccc(-c2cncnc2)n1 [bafetinib]
Method in brief: (§1)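 Values are thermal stability changes relative to control samples and are taken from duplicates. They are stated as log2 fold changes. Before quantification by TMTpro 16plex LC-MS/MS with equalised channel sums, K562 cells at 2×10^6 cells/mL were treated with 10 μM compound for 30 min, heated in aliquots for 3 min across 48°C-58°C, pooled, extracted in PBS with 0.5% NP-40 at 4°C, and centrifuged at 21,000xg for 90 min to give the soluble supernatant.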

[2] = compound: Cc1cccc(CC(=O)N2CCc3c2ccc(-c2cn(C)c4ncnc(N)c24)c3F)n1
Method in brief: as §1

[3] = compound: Cc1cn(-c2cc(NC(=O)c3ccc(C)c(Nc4nccc(-c5cccnc5)n4)c3)cc(C(F)(F)F)c2)cn1 [nilotinib]
Method in brief: as §1

[4] = compound: Cc1nc(Nc2n[nH]c3c2CN(C(=O)N[C@H](CN(C)C)c2ccccc2)C3(C)C)c2sccc2n1
Method in brief: as §1

[5] = compound: Cc1nc(Nc2ncc(C(=O)Nc3c(C)cccc3Cl)s2)cc(N2CCN(CCO)CC2)n1 [dasatinib]
Method in brief: as §1

[6] = compound: Cc1ncc(-c2ccnc(Nc3ccc(S(C)(=O)=O)cc3)n2)n1C(C)C
Method in brief: as §1

[7] = compound: Cn1cc(-c2ccc3c(c2)CCN3C(=O)Cc2cccc(C(F)(F)F)c2)c2c(N)ncnc21
Method in brief: as §1

[8] = compound: Cn1cc(-c2ccc3nnc(C(F)(F)c4ccc5ncccc5c4)n3n2)cn1
Method in brief: as §1

[9] = compound: Cn1cncc1[C@@](N)(c1ccc(Cl)cc1)c1ccc2c(c1)c(-c1cccc(Cl)c1)cc(=O)n2C [tipifarnib]
Method in brief: as §1

[10] = compound: NC(=O)c1cnc(N[C@@H]2CCCC[C@@H]2N)nc1Nc1cccc(-n2nccn2)c1
Method in brief: as §1

[11] = compound: NCC(=O)Nc1ccc(-n2nc(C(F)(F)F)cc2-c2ccc3c(ccc4ccccc43)c2)cc1
Method in brief: as §1

[12] = compound: O=C(CCCCCCC(=O)Nc1ccccc1)NO [vorinostat]
Method in brief: as §1

[13] = compound: O=C(CCCCCCNC(=O)c1cnc(N(c2ccccc2)c2ccccc2Cl)nc1)NO [citarinostat]
Method in brief: as §1

[14] = compound: c1cc(OCCN2CCCCC2)cc(-c2n[nH]c3ccc(-c4nnc[nH]4)cc23)c1
Method in brief: as §1

[15] = compound: FC(F)(F)c1ccc(/C=C/c2nc(COc3ccc(CCCCn4ccnn4)cc3)co2)cc1 [mubritinib]
Method in brief: as §1

[16] = compound: NC(=O)Nc1cc(-c2cccc(F)c2)sc1C(=O)N[C@H]1CCCNC1
Method in brief: as §1

[17] = compound: NC1(c2ccc(-c3nc4ccn5c(=O)[nH]nc5c4cc3-c3ccccc3)cc2)CCC1
Method in brief: as §1

[18] = compound: Nc1ccccc1NC(=O)c1ccc(CNC(=O)OCc2cccnc2)cc1 [entinostat]
Method in brief: as §1

[19] = compound: O=C(O)c1ccc2c(c1)nc(Nc1cccc(Cl)c1)c1ccncc12 [silmitasertib]
Method in brief: as §1

[20] = compound: O=C1NC(=O)C(c2cnc3ccccn23)=C1c1cn2c3c(cc(F)cc13)CN(C(=O)N1CCCCC1)CC2
Method in brief: as §1

Measured: log2 fold change

MAGEA8 (UniProt P43361)
UniProt P43361, sequence (P43361 whole entry, looked up): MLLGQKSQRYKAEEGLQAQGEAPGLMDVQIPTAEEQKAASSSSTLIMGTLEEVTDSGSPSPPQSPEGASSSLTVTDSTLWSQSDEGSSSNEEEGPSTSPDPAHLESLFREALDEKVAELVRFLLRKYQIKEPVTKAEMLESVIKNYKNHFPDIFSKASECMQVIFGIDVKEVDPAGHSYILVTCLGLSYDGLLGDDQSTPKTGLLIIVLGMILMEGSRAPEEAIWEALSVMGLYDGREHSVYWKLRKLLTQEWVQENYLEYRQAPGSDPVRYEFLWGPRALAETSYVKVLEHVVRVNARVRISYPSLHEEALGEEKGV
inactive: [1] 0.022 | [2] -0.265 | [4] -0.207 | [5] 0.019 | [6] 0.016 | [7] 0.008 | [8] -0.003 | [9] -0.01 | [10] -0.135 | [11] 0.034 | [12] -0.063 | [13] 0.012 | [14] -0.008
active: [3] -0.372

INTS5 (UniProt Q6P9B9)
UniProt Q6P9B9, sequence (Q6P9B9 whole entry, looked up): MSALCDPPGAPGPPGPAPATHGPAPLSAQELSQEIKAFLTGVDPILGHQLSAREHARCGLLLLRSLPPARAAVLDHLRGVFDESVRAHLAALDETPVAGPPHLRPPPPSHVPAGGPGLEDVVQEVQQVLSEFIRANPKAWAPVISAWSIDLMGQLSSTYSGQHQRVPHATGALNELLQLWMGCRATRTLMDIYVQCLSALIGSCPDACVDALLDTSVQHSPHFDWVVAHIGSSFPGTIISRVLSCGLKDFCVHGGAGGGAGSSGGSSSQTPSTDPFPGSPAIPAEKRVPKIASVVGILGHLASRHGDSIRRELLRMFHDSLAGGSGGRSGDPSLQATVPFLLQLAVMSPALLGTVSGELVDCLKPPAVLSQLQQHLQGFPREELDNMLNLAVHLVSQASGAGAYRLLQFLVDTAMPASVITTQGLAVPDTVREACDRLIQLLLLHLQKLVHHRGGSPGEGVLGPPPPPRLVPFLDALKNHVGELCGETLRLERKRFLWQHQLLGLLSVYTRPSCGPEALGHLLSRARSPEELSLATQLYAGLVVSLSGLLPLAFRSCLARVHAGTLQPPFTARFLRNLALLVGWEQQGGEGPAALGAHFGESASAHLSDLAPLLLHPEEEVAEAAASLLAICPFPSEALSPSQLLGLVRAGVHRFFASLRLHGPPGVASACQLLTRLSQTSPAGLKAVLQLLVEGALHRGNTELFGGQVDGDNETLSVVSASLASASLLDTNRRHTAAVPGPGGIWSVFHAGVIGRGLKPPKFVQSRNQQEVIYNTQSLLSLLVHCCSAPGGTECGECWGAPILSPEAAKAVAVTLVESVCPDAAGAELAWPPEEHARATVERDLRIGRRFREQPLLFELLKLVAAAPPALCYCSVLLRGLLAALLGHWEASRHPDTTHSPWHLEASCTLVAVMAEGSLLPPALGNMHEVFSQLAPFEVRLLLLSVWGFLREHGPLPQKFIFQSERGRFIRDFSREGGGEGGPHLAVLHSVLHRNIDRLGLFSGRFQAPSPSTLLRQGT
inactive: [1] -0.035 | [3] 0.146 | [4] -0.08 | [5] -0.11 | [6] 0.167 | [8] -0.003 | [9] -0.145 | [15] 0.23 | [16] 0.015 | [10] -0.116 | [17] -0.079 | [11] -0.175 | [18] 0.014 | [19] -0.006 | [20] -0.076

MFSD1 isoform 6 (UniProt Q9H3U5)
inactive: [1] -0.123 | [2] 0.066 | [3] -0.017 | [4] 0.046 | [6] -0.016 | [7] -0.034 | [8] 0.033 | [9] 0.05 | [15] 0.005 | [16] 0.02 | [10] -0.066 | [11] -0.098 | [18] -0.019 | [12] -0.053 | [13] 0.03 | [19] -0.008 | [20] 0.067 | [14] 0.043
active: [17] -0.308

MARK2 (UniProt E9PC69)
inactive: [1] 0.116 | [3] -0.007 | [4] -0.451 | [5] -0.158 | [6] -0.031 | [7] -0.038 | [8] -0.088 | [9] -0.215 | [16] -0.513 | [10] -0.401 | [11] -0.213 | [18] 0.101 | [13] 0.024 | [20] 0.082 | [14] -0.28

KMT2C isoform 3 (UniProt Q8NEZ4)
active: [17] -0.756
inactive: [1] -0.209 | [2] -0.041 | [3] -0.049 | [4] -0.093 | [5] 0.043 | [6] 0.001 | [7] 0.094 | [8] -0.215 | [15] 0.083 | [16] -0.021 | [10] 0.046 | [11] -0.006 | [18] -0.03 | [12] 0.19 | [13] 0.104 | [19] -0.052 | [20] -0.094 | [14] -0.076

MAP4K5 (UniProt Q9Y4K4)
inactive: [1] -0.064 | [2] -0.001 | [3] 0.136 | [4] -0.093 | [6] -0.116 | [7] -0.125 | [8] 0.019 | [9] -0.146 | [15] 0.022 | [16] 0.217 | [10] 0 | [17] -0.002 | [11] -0.097 | [18] -0.012 | [12] 0.074 | [13] 0.02 | [19] -0.09 | [20] 0.073 | [14] 0.026

JAK3 (UniProt P52333)
inactive: [1] -0.013 | [2] -0.056 | [3] -0.01 | [4] 0.082 | [5] -0.028 | [6] -0.02 | [7] -0.019 | [8] 0.044 | [9] 0.052 | [15] -0.061 | [16] 0 | [17] -0.045 | [11] -0.102 | [18] -0.019 | [12] -0.048 | [19] -0.003 | [20] 0.002

KIF21A (UniProt H0YI78)
inactive: [8] 0.134

MAP4K2 (UniProt Q12851)
UniProt Q12851, sequence (Q12851 whole entry, looked up): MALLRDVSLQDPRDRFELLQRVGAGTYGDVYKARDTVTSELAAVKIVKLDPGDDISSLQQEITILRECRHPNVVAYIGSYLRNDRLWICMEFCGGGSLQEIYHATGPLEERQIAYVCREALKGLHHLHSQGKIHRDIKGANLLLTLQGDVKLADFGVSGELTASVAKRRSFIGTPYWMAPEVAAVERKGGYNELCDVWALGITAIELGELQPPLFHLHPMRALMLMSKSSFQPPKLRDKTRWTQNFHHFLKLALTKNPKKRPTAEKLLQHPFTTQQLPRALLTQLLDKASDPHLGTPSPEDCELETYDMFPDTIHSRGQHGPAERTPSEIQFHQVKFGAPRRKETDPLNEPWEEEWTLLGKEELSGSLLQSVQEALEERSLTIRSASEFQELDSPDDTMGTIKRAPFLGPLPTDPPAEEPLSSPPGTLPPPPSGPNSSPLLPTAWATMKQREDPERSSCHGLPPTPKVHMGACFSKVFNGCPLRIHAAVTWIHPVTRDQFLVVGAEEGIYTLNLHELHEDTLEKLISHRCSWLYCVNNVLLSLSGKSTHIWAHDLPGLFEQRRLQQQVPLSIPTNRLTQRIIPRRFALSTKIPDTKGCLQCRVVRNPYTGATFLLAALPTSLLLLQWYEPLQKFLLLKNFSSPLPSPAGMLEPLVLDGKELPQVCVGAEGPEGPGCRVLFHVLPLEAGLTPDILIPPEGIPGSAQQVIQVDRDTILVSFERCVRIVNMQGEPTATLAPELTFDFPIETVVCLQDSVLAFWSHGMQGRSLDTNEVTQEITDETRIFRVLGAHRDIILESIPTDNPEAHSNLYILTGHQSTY
active: [16] 0.827
inactive: [1] -0.116 | [3] -0.187 | [4] 0.024 | [6] -0.13 | [7] -0.135 | [9] -0.048 | [18] 0.145 | [13] 0.116 | [14] -0.22

ITGA2B (UniProt P08514)
UniProt P08514, sequence (P08514 whole entry, looked up): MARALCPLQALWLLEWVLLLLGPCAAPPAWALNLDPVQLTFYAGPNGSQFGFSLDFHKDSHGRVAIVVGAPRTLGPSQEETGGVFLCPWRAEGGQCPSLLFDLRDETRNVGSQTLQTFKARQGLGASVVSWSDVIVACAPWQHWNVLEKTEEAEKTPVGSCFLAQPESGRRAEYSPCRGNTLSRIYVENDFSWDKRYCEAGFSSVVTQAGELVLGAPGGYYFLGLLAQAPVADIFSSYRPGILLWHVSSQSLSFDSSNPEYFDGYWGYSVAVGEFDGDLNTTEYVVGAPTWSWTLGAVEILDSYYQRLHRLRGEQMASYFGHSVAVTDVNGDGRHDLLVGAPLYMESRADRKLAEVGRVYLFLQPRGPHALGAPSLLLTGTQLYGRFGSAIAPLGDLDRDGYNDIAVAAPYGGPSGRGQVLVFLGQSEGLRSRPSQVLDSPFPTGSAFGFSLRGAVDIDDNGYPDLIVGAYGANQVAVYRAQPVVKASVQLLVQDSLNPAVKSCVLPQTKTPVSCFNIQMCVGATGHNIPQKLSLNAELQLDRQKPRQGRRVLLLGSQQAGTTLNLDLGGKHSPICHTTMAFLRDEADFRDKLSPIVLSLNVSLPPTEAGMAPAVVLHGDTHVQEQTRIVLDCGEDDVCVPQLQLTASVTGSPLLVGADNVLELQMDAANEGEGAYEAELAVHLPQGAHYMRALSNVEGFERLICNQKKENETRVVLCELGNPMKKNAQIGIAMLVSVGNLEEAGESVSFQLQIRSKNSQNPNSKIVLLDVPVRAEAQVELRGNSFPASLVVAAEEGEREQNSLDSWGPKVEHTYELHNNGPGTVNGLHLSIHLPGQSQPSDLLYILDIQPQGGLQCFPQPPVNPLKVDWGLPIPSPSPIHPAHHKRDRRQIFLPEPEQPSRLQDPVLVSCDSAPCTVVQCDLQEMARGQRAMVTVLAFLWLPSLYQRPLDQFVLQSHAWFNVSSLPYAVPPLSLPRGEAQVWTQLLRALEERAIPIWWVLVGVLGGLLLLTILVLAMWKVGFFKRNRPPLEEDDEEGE
inactive: [2] 0.256 | [3] -0.04 | [4] -0.013 | [5] 0.012 | [6] -0.151 | [7] -0.122 | [8] -0.051 | [9] 0.073 | [16] 0.085 | [10] -0.222 | [11] -0.009 | [18] -0.009 | [20] 0.02
active: [12] -0.495

KIF1B isoform 3 (UniProt O60333)
UniProt O60333, sequence (O60333 whole entry, looked up): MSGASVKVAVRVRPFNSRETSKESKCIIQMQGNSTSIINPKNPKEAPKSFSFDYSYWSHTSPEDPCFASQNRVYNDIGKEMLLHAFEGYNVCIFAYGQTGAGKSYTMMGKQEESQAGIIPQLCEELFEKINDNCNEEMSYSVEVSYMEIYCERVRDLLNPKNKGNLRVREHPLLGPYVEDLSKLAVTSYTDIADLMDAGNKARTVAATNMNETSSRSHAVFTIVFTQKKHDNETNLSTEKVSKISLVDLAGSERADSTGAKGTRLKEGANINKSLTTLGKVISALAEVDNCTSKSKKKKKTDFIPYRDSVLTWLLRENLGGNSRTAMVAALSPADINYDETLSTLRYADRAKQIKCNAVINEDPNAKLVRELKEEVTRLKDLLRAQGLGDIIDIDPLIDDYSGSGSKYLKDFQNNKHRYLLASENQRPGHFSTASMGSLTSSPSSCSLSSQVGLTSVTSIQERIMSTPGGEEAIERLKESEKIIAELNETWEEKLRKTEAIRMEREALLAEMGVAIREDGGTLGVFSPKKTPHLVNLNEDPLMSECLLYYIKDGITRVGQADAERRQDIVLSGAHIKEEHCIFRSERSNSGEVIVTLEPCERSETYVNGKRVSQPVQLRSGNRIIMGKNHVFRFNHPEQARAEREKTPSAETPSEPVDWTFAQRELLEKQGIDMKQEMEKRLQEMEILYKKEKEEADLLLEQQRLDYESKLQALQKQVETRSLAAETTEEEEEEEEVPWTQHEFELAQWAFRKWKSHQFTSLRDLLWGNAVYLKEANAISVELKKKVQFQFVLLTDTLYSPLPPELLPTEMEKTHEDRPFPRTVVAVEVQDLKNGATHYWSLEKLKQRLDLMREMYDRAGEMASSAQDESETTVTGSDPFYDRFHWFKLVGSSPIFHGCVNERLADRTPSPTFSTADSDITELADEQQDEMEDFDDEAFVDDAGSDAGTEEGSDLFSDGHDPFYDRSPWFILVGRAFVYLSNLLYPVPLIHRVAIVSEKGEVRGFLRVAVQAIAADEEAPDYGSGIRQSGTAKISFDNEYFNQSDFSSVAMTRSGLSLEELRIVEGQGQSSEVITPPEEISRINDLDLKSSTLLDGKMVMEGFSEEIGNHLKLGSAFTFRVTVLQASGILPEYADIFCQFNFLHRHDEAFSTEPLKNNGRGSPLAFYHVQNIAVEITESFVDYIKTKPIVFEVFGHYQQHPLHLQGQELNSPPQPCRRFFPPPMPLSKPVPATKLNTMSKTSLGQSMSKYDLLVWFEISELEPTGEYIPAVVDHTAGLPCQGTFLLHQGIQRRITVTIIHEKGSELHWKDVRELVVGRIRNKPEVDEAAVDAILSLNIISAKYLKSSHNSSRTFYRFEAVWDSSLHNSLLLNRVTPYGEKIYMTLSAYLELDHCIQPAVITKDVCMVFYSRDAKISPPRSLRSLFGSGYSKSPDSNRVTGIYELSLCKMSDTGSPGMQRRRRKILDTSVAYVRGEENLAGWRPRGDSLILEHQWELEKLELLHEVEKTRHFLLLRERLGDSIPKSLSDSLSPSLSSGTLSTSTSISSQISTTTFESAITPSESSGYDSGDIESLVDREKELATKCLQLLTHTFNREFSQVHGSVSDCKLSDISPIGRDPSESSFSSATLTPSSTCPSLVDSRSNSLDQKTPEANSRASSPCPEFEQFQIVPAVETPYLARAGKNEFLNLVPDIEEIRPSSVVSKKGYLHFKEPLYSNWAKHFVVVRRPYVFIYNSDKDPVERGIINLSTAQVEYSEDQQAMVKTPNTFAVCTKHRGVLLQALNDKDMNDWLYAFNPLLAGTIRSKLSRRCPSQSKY
inactive: [15] 0.168 | [17] -0.073 | [11] -0.389 | [13] 0.043 | [19] -0.057 | [14] -0.55
